VLA-4 inh: inhibition in a human VLA-4 binding assay; P13612; VLA-4 expressing cells, ligand binding flow cytometry; inhibition, % (about 7 µM as worked out from the volumes in the protocol); actives 0.2% (n = 330,000); AID 2557; in the data active means inhibition above about 50%
ATG4B inh: ATG4B (human) cysteine protease inhibition; Q9Y4P1; ATG4B cleavage of LC3-PLA2, NBD-HPC fluorescence, 1 h; inhibition, % at 8.33 µM; actives 0.51% (n = 340,000); in the data active means inhibition above about 40%
PKA-R2B activ: PKA-R2B complex activation. P22694+P31323. PKA-R2B holoenzyme dissociation, Cy5-IP20 fluorescence polarization; R2B truncated from residue 108, S112A mutant; 0% DMSO only, 100% 113 µM cGMP. activation, % at 11.4 µM. actives 0.079% (n = 340,000). AID 504700;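 active means activation above a cutoff set at the mean over all compounds plus 3 SD, cut at about 18% in these data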;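 further: higher means more holoenzyme dissociation and a rise in polarization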
Target sequence (P31323 whole entry, looked up, other chains not shown, the tested form may be a part): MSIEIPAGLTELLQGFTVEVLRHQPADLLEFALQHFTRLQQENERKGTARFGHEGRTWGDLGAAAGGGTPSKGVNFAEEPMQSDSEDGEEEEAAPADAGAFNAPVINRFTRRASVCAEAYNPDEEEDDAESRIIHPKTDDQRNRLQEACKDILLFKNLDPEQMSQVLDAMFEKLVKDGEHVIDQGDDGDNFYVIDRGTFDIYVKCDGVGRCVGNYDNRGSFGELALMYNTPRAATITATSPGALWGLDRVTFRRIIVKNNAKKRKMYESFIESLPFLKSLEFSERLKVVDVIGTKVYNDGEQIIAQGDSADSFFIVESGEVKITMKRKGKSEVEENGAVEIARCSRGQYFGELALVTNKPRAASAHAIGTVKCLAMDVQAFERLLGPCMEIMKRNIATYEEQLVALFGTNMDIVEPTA
NRP1-CendR mod: modulators of CendR peptide binding to human neuropilin-1 | O14786 | actives 0.85% (n = 360,000) | FAM-RPARPAR peptide binding to NRP-1, fluorescence polarization | inhibition, % at 25 µM;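 active means inhibition or corrected inhibition above about 18%, plus a signal ratio from 0.5 to 1.5, limit read from the data, passing the limit was not always enough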
PKA-R1A act: activators of PKA-R1A complex | PKA-R1A dissociation, Cy5-IP20 fluorescence polarization; scaled: DMSO 0%, 113 µM cGMP 100% | activation, % at 11.4 µM | actives 0.083% (n = 340,000) | AID 504707;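 active means percent activation above the mean of all tested compounds plus 3 SD, cut at about 19% in these data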;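 further: higher means more PKAc released from R1A so a rise in polarization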
The depositor's hits bear a star; x = not tested or not shown. Rows were chosen to be rich in hits. Some 1.6% of all compounds tested hit in one or more screens of this group.

SMILES | VLA-4 inh | ATG4B inh | PKA-R2B activ | NRP1-CendR mod | PKA-R1A act
CC1(C)CCC(=O)N2CC[C@H]3C[C@H](OC(=O)Nc4ccc5c(c4)OCO5)C[C@@H]1[C@H]32 | 19 | 1 | -12 | 20* | -13
Cc1ccc(S(=O)(=O)Nc2nc3ccccc3nc2Nc2cccc(S(=O)(=O)N3CCCC3)c2)cc1 | -37 | -9 | 3 | 3 | 2
CC1(C(=O)Nc2cnc3ccccc3c2)CCN1Cc1ccc(-c2ccccc2)o1 (stereo not drawn) | x | x | x | -16 | x
O=C(Nc1ccccc1C(=O)NCc1ccco1)NC1CCCCC1 | 13 | -3 | -3 | 20* | 3
Cc1cnc(C(=O)OCC(=O)Nc2sc3c(c2C#N)CCC3)cn1 | 5 | 5 | -6 | 38* | 8
COc1cc(CNC(C)(C)CO)cc(Br)c1OCc1ccc(Cl)cc1 | 17 | -14 | -14 | 30* | -2
CC1CCN(C(=O)c2[nH]cnc2C(=O)NC2CCN(C(=O)OC(C)(C)C)CC2)CC1 | -2 | -2 | -8 | 29* | -1
Cc1cc(C)c(C#N)c(N2CCN(CCOc3ccc(Cl)cc3)CC2)n1 | -6 | 11 | -1 | 27* | -5
Cc1nc(N)ncc1CCC1OCCO1 | x | x | -8 | 3 | 6
O=C(CCC(=O)c1cccs1)NNC(=O)c1ccccc1Cl | 16 | -16 | -4 | 27* | 12
CC(C)c1ccc(NC(=O)Nc2nc(C(N)COCc3ccccc3)cs2)cc1 (stereo not drawn) | x | x | x | 0 | x
Cc1ccc(NC(=O)C2=CC(c3ccc(C)cc3)=NS(=O)(=O)N2C)cc1 | 23 | -15 | -2 | 21* | -6
COCCN(Cc1ccc(C)c(Br)c1)C(=O)Cn1cnc(S(=O)(=O)N2CCCC2)c1 | -7 | -1 | -3 | 2 | 5
O=C(NCC1CCCO1)c1nn2c(C(F)(F)F)cc(-c3cc(Br)cs3)nc2c1Br (stereo not drawn) | 2 | -2 | 10 | 35* | -1
O=C(CCl)Nc1ccc(N2CCCCCC2)cc1 | 4 | 4 | -6 | 43* | -4
Nc1sccc1C(=O)NCc1ccccc1 | x | x | x | -28 | x
CNC(=O)c1c(O)c2cccc3c2n(c1=O)CC3 | 15 | -1 | -3 | 13 | -5
O=C(/C=C/CCc1ccc2c(c1)OCO2)N1CCCCC1 | 21 | 2 | -7 | 23* | -8
Cc1cccc(OCCC(=O)OC(C)C(=O)Nc2ccc(Cl)cn2)c1 (stereo not drawn) | 6 | -8 | -11 | 0 | 6
CSCCC(NS(=O)(=O)c1ccccc1F)C(=O)N1CCCCCCC1 (stereo not drawn) | -259 | 8 | 2 | 27* | 5
COc1ccc(S(=O)(=O)N2CCCCC2)cc1NC(=O)c1c(F)cccc1Cl | x | -10 | 5 | 26* | 14
CO/N=C/NC(=O)c1c(OC)ccnc1Oc1ccccc1 | 11 | 2 | -20 | 26* | -1
Cc1ccc(Cn2c(-n3nc(C)cc3C)nc3c2c(=O)[nH]c(=O)n3C)cc1 | 5 | -4 | 10 | -13 | 3
CCOC(=O)c1ccc(NC(=O)N2CCN(C(=O)C3CCCO3)CC2)cc1 (stereo not drawn) | -3 | -8 | 3 | 2 | 3
N/C(CSc1ccc(Cl)cc1)=N\S(=O)(=O)c1ccc(Cl)cc1 | 10 | -7 | -4 | 29* | -3
SMILES | VLA-4 inh | ATG4B inh | PKA-R2B activ | NRP1-CendR mod | PKA-R1A act
CCOC(=O)C1Nc2ccc(Br)cc2C2C=CCC12 (stereo not drawn) | 6 | 1 | -6 | -6 | -9
CNC(=S)NN(c1ccccc1)c1ccccc1 | -4 | -3 | -10 | 44* | -15
O=C(Cc1ccc([N+](=O)[O-])cc1)N1N=C(C2CC2)CC1(O)C(F)(F)F (stereo not drawn) | -30 | -12 | 0 | -1 | 9
COc1ccc(C(=O)NC2CC2)cc1OC1CCN(C(C)CSC)CC1 (stereo not drawn) | 6 | 28 | -8 | 15 | 4
Cc1cc(C)nc(NS(=O)(=O)c2ccc(-n3cccc3)cc2)n1 | 2 | -7 | 1 | -8 | -7
CN(C(=O)CCn1c(=S)oc2ccccc21)c1ccc(F)cc1 | -11 | 6 | -6 | 8 | -7
Cc1cc(C)n(-c2nnc3n2N=C(c2ccccc2)CS3)n1 | -1 | -3 | -1 | 4 | 1
COc1ccc(CCN2CC(C(=O)OCC(=O)N(C)CC(=O)Nc3ccccc3Cl)CC2=O)cc1OC (stereo not drawn) | x | -4 | 9 | 3 | -3
Cc1ccc(S(=O)(=O)N2CCC(C(=O)OCC(=O)NCCc3ccccc3)CC2)cc1C | -12 | -6 | -10 | 10 | -1
O=c1/c(=C/c2ccccn2)sc2nc3ccccc3n12 | 9 | -1 | 7 | 13 | 10
CCCCCc1cc(=O)oc2c(C(CCN3CCCCC3)c3ccc(OC)cc3)c(OC)cc(OC)c12 (stereo not drawn) | 4 | 8 | -5 | 26* | -1
CC(C)Cc1ccc(C(C)C(=O)Nc2ccc(O)cc2)cc1 (stereo not drawn) | -7 | 1 | 1 | 38* | 7
Nc1nc2ncc(CNc3ccc(C(=O)N[C@@H](CCC(=O)O)C(=O)O)cc3)nc2c(=O)[nH]1 | -8 | -9 | -4 | -18 | 8
CCCCC[C@@H](C)N1C[C@@H](COCc2ccccc2)Oc2cc(N3CC[C@H](N(C)C)C3)ccc2S1(=O)=O | x | x | x | 3 | x
Cc1cc(C(=O)N/N=C/c2ccc(C)s2)n[nH]1 | 9 | -3 | -1 | 18* | -4
Cc1ccc(NC(=O)C(C)N2C(=O)c3ccccc3C2=O)cc1 (stereo not drawn) | 17 | -9 | -11 | 27* | -6
Cc1ccc(-n2ccnc2SCC(=O)O)c(C)c1 | 3 | -5 | 2 | 31* | -10
CCOC(=O)N(C)c1c(CC)nc2c(OCc3ccccc3C)cccn12 | x | x | x | 1 | x
Fc1cccc(/C=N/Nc2cc(N3CCOCC3)ncn2)c1 | 12 | 7 | 1 | 8 | 9
Cn1nc(C(C)(C)C)cc1N1C(=O)CCC1(C)C(=O)Nc1ccc2ccccc2c1 (stereo not drawn) | x | x | x | 24* | x
O=C(O)C1CCC2CCCC21 (stereo not drawn) | x | x | x | 18 | x
Cc1cccc(C(=O)OCC(=O)Nc2c(C)n(C)n(-c3ccccc3)c2=O)c1 | 15 | 3 | -14 | 19* | -2
COc1ccccc1/C=C/CN1CCC(Oc2ccc(C(=O)N3CCCC3)cc2)CC1 | -28 | 20 | 6 | 5 | -3
